# ± gives the standard deviation.
# System: MILI (PIWIL2) piRISC loaded with piRNA #1 (26 nt)
# Assay: pre-steady-state target cleavage rate (min^-1); guide: piRNA #1 5'p-UGAGGUAGUAGGUUGUAUAGUAUCCA; MIWI and MILI are mouse PIWI proteins and EfPiwi is from a freshwater sponge; tags in brackets are library labels; higher = faster piRNA-guided slicing of the target
# Settings: auxiliary factor: 500 nM mouse GTSF1
# Method in brief: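 Active affinity-purified piRISC (1 nM) loaded with one synthetic guide was mixed with a transcribed, DNA-blocked target RNA library (0.1 nM), with or without 500 nM GTSF1 partner protein, in HEPES–potassium acetate buffer at 33 °C for 0–8 or 0–960 min. Uncleaved targets were sequenced, normalised to depth and to weakly complementary targets, and pooled across three trials, with k3 capped at 0.0001 min^-1. The pre-steady-state cleavage rate was determined with a burst-and-steady-state fit.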
row,Sequence,pre-steady-state target cleavage rate
1,GGAGACCUAUGAUUACAACCUACUCCCUCA,0.00393 ± 0.0029
2,GGAGACCUAUGAUUACAAACUACUACCUCA,0.0225 ± 0.0059
3,GGAGUGGAUACUAUAAACCUACUACCUCA,0.0206 ± 0.0043
4,GGAGACCUAACUAUACAAGCAACUACCUCA,0.00654 ± 0.0041
5,GGAGACCUAUCUAUACAACCAUCUACCUCA,0.00428 ± 0.0031
6,GGAGACCUAUGAUAUGUUGCUACAACCUGA,< 0.0001
7,GGAGACCUAUGAUAUGUUGCUACUACCUCCA,< 0.0001
8,GGAGACCUAUGAUUACAACCUACUACCACA,0.00372 ± 0.0023
9,GGAGACCUUACUUUACAACGUACUACCUCA,0.0199 ± 0.0047
10,GGAGACCUAACUAAUCAACCUACUACCUCA,0.0719 ± 0.016
11,GGAGACCUAUGAUAUGAACCUACAACCACA,< 0.0001
12,GGAGACCUAUCUUUACAACCUACUUCCUCA,0.0374 ± 0.0094
13,GGAGACGAUACUAAACAACCUACUUCCUCA,0.0843 ± 0.021
14,GGAGACCUUACUAUACAACCUACUUGGAGA [g7:g22:cont:t1A],0.00375 ± 0.0034
15,GGAGACCUAUGUAUUCAACCUACUUCCUCA,0.00515 ± 0.0026
16,GGAGACCUAACUAUACAAGGUACUACCUCA,0.0664 ± 0.012
17,GGAGACCUAUGAUAUGUUGCUACUACCUCU [g2:g11:cont:t1U],< 0.0001
18,GGAGUGGAUACAAAACAACCUACUACCUCA,0.12 ± 0.0086
19,GGAGAGGAUACUAUAGUUCCUACUACCUCA,0.18 ± 0.015
20,GGAGACCUAUGAUAUGAACCUACAACGUCA,< 0.0001

row,Sequence,pre-steady-state target cleavage rate
1,GGAGACCUUACUAUUCAACCUUCUACCUCA,0.00471 ± 0.0024
2,GGAGACCUAUGAUAUGUACCUACAACCUGA,< 0.0001
3,GGAGACCUUACUAUACAACCUUCUACCACA,0.00842 ± 0.0039
4,GGAGACCUAAACUAUACAACCUACUACCUCA,0.148 ± 0.018
5,GGAGACCUUUCUAUACAAGCUACUACCUCA,0.159 ± 0.012
6,GGAGACCUAUGAUUACAACAUACUACCUCA,0.00271 ± 0.0024
7,GGAGACCAUACUAUUCAACCUAGUACCUCA,0.0559 ± 0.011
8,GGAGACCAUACUUUACAUCCUACUACCUCA,0.296 ± 0.029
9,GGAGACCAUACUAUACAAGCUACUACCACA,0.32 ± 0.02
10,GGAGACCUAUCUUACAACCUACUACCUCA,0.0336 ± 0.0082
11,GGAGACGAUUCUUUACAACCUACUACCUCA,0.152 ± 0.011
12,GGAGACCUAUGAUUACAACCUACUACCUAA,0.00444 ± 0.003
13,GGAGACCUUAUAUACAACCUACUACCUCA,0.0314 ± 0.0072
14,GGAGAGGAUACUUAACAACCUACUACCUCA,0.163 ± 0.013
15,GGAGACCUAUGAUAUCAUGCUACUACCUCA,< 0.0001
16,GGAGACCUAACUAUUGAACCUACUACCUCA,0.0878 ± 0.011
17,GGAGACCUAUGAUAUCAACCUAUCUACCUCA,0.00534 ± 0.002
18,GGAGACCUUACUAUUCAACCUACUAGCUCA,0.0771 ± 0.014
19,GGAGACCUAUCUAAACAAGCUACUACCUCA,0.176 ± 0.019
20,GGAGACCAUACAAUACAACCUACUACGUCA,0.0912 ± 0.014

# Source: the supplement of paper PMC10338343
